# The source made the active and inactive calls. Unless noted, the rule behind the calls is not given here.
# Assays:
# [1] = HepG2 liver cancer cell viability effects, profiling panel, resazurin fluorescence, 24 h, PK04 Diversity Set (AID 1172); settings: higher = more signal
# [2] = basal S. cerevisiae growth modulation, no modifier, primary screen, OD600, strain BY4716, 24 h, basal condition (AID 1173); settings: OD600, 24 h, higher = more signal, called active from +8 up or from −8 down
# [3] = MM1S myeloma cell viability, profiling panel, resazurin fluorescence, basal, 24 h, PK04 Diversity Set (AID 1174); settings: higher = more signal, called active from +8 up or from −8 down;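 note: MM1S multiple myeloma cell line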
# [4] = molecular target: Dihydroorotate dehydrogenase (quinone), mitochondrial (Plasmodium falciparum (isolate 3D7)) (UniProt Q08210); assay: PfDHODH enzyme inhibitors, primary screen, biochemical, C-terminal His tag, absorbance 600 nm (AID 1175); settings: DCIP absorbance 600 nm, higher = more signal, called active from +8 up or from −8 down;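 note: recombinant parasite enzyme with a five histidine tag at its C terminus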
# Chain of Dihydroorotate dehydrogenase (quinone), mitochondrial (Plasmodium falciparum (isolate 3D7)) (Q08210 whole entry, looked up): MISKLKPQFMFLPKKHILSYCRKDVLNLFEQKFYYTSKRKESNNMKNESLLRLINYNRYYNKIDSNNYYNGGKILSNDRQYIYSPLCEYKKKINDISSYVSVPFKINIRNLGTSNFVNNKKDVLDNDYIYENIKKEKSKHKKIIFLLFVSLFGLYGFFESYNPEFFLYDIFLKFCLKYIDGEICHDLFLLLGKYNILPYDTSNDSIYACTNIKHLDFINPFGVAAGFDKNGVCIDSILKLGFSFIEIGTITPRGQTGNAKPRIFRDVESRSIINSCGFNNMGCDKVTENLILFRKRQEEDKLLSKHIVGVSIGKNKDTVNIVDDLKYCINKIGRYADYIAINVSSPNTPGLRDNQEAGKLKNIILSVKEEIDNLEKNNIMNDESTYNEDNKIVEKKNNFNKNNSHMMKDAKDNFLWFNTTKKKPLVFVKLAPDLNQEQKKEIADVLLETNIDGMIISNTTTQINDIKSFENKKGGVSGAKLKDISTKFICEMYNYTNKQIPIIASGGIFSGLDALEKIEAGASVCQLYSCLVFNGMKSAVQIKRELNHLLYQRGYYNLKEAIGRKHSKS
# [5] = P. aeruginosa biofilm formation inhibitors, primary screen, strain PAO1, LB-PBS medium, absorbance 600 nm (AID 1176); settings: P. aeruginosa PAO1 growth/biofilm, A600, 12 h; higher = more signal
# [6] = S. cerevisiae RM11-1a growth modifiers, primary screen, strain RM11-1a, OD600, basal, 24 h (AID 1177); settings: OD600, 24 h, higher = more signal, called active from +8 up or from −8 down;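 note: cultures grown under basal conditions with no added stressor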
# [7] = E. coli acrAB mutant growth effects, primary screen, E. coli filamentation inducers, strain DRC39, OD650, 24 h (AID 1178); settings: higher = more signal, called active from +8 up or from −8 down;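 note: growth measured as culture turbidity by optical density at 650 nm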
# [8] = E. coli acrAB mutant growth effects, primary screen, E. coli filamentation inducers, strain DRC39, OD650, 48 h (AID 1179);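 note: screen aims at cell division blockers that make cells filament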; settings: E. coli DRC39 delta-acrAB growth, higher = more signal, called active from +8 up or from −8 down
# [9] = RPMI8226 myeloma cell viability, profiling panel, resazurin fluorescence, basal, 24 h, PK04 Diversity Set (AID 1180); settings: higher = more signal;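 note: RPMI8826 multiple myeloma cell line at 5000 cells per well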
# [10] = molecular target: E3 ubiquitin-protein ligase XIAP (Homo sapiens) (UniProt P98170); assay: XIAP binders, primary screen, biophysical, small-molecule microarray, fluorescence 635 nm (AID 1181); settings: small-molecule microarray binding, higher = more signal;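 note: score merges 667 nm emission and signal to noise over triplicate slides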
# Chain of E3 ubiquitin-protein ligase XIAP (Homo sapiens) (P98170 whole entry, looked up): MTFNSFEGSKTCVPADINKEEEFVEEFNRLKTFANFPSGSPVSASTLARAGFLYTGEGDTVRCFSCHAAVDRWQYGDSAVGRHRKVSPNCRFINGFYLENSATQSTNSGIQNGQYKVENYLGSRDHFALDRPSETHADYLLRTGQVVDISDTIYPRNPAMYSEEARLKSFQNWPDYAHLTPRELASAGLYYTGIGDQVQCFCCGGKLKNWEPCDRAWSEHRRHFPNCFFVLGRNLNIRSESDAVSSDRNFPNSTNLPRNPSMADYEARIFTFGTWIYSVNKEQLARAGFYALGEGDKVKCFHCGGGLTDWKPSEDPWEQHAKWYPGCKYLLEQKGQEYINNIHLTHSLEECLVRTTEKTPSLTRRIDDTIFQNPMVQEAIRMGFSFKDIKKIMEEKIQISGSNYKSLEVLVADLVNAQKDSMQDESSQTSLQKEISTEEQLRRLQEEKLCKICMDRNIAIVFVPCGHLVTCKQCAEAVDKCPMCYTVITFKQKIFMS
# [11] = test system: XIP peptide (Xip251-270) binding; assay: small-molecule binders of XIP peptide, primary screen, biochemical, small-molecule microarray, fluorescence 635/667 nm, 0.1 µg/mL protein (AID 1182); settings: fluorescent protein binding, 635 nm, higher = more signal, called active from +8 up or from −8 down
# XIP peptide (Xip251-270) = assay: small-molecule binders of XIP peptide, primary screen, biochemical, small-molecule microarray, fluorescence 635/667 nm, 0.5 µg/mL protein (AID 1183); settings: small-molecule microarray binding, fluorescence 635 nm; higher = more signal
# [12] = Plasmodium falciparum growth inhibition, primary screen, strain 3D7, DAPI fluorescence, 100 nL (AID 1184);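 note: parasites grown inside human red blood cells in medium with human serum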; settings: P. falciparum 3D7 growth, 3 d, higher = more signal
# [13] = molecular target: Homeobox protein Hox-A13 (Mus musculus) (UniProt Q62424); assay: inhibitors of HoxA13-DNA binding, primary screen, biochemical, fluorescence polarization, labeled oligonucleotide (AID 1185); settings: 15 min, higher = more signal, called active from +8 up or from −8 down
# Chain of Homeobox protein Hox-A13 (Mus musculus) (Q62424 whole entry, looked up): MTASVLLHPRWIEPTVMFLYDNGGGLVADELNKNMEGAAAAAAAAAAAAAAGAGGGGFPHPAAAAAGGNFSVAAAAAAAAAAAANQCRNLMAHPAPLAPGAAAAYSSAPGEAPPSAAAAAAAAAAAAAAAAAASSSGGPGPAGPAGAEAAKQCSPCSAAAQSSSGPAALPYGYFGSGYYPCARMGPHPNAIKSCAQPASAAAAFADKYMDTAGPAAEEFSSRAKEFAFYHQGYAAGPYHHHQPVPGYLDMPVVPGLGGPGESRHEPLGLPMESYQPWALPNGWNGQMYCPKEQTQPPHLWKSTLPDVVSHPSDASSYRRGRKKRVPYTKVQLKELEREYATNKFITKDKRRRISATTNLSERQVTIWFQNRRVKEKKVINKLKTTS
# [14] = inhibitors of hydroxyurea-induced Chk1 phosphorylation, primary screen, imaging, HeLa, phospho-Chk1 antibody, percent positive cells (AID 1186); settings: hydroxyurea-induced phospho-Chk1 immunofluorescence imaging, higher = more signal
# [15] = inhibitors of hydroxyurea-induced Chk1 phosphorylation, primary screen, imaging, HeLa, phospho-Chk1 nuclear intensity (AID 1187); settings: hydroxyurea-induced phospho-Chk1 immunofluorescence imaging, higher = more signal
Compound,z-score [1],z-score [2],z-score [3],composite z-score [4],z-score [5],z-score [6],z-score [7],z-score [8],z-score [9],composite z-score [10],composite z-score [11],composite z-score (XIP peptide (Xip251-270)),z-score [12],z-score [13],z-score [14],z-score [15]
C=C(COC)/C(=C/C[C@H](OC(=O)c1ccncc1)c1ccccc1OCCO)c1cc(C(=O)OC)ccc1OC,-0.418,-0.0515 (inactive),-2.16 (inactive),-2.32 (inactive),0.367 (inactive),-0.567 (inactive),-1.31 (inactive),-1.21 (inactive),-1.58,-0.157,0.0249 (inactive),0.12,-2.95,-4.91 (inactive),0.127 (inactive),0.0857 (inactive)
CC(=O)NCCCC[C@@H]1NC(=O)[C@@H]2C[C@H](C(=O)NCCCCCN)[C@H](c3cccc(OCCO)c3)N2C1=O,0.619,-0.659 (inactive),0.427 (inactive),-0.585 (inactive),0.392 (inactive),-1.42 (inactive),1.03 (inactive),1.9 (inactive),0.0926,0.087,0.845 (inactive),0.878,0.0297,-2.54 (inactive),-1.16 (inactive),-0.913 (inactive)
O=C(NCCN1CCOCC1)[C@@H]1c2ccccc2C(=O)N(Cc2ccccc2Cl)[C@H]1c1ccc(CO)cc1,-0.0211,0.199 (inactive),-1.21 (inactive),-0.0473 (inactive),0.0993 (inactive),0.593 (inactive),0.447 (inactive),0.865 (inactive),-0.831,0.0178,-0.121 (inactive),-0.209,-0.879,-4.26 (inactive),-0.0685 (inactive),0.227 (inactive)
CC1=C2[C@@H](CCc3ccccc3)OB(O)C[C@@H]2[C@@H]2C(=O)N(Cc3ccccc3)C(=O)[C@@H]2C1,-0.819,-4.86 (inactive),-0.249 (inactive),-1.71 (inactive),0.118 (inactive),-0.849 (inactive),-0.204 (inactive),-0.225 (inactive),-0.26,-0.193,0.291 (inactive),0.629,1.62,-7.81 (inactive),0.235 (inactive),0.264 (inactive)
CN(C)c1ccc(C(O)C2C=CC3C(=O)NC(=O)C3N2Nc2ccccn2)cc1 (centres undefined),-0.8,1.03 (inactive),-1.21 (inactive),0.957 (inactive),0.503 (inactive),0.489 (inactive),-0.738 (inactive),0.0674 (inactive),-1.79,0.0726,-0.181 (inactive),-0.0515,0.597,-2.26 (inactive),0.431 (inactive),0.493 (inactive)
COC(=O)[C@@]1(Cc2ccc(F)cc2)[C@H]2c3cc(C(=O)N(C)C)n(Cc4ccc(OC(F)(F)F)cc4)c3C[C@H]2CN1C(=O)c1ccccc1,-0.674,0.825 (inactive),-0.933 (inactive),-0.0384 (inactive),0.604 (inactive),0.245 (inactive),-0.586 (inactive),-0.499 (inactive),-0.603,-0.102,0.342 (inactive),-0.133,0.595,-0.102 (inactive),0.233 (inactive),0.579 (inactive)
COc1ccc(CCNC(=O)[C@@H]2c3ccccc3C(=O)N(C3CCCCC3)[C@H]2c2ccc(CO)cc2)cc1,-0.0966,0.162 (inactive),-0.298 (inactive),0.77 (inactive),1.32 (inactive),0.726 (inactive),-0.712 (inactive),-1.39 (inactive),0.978,-0.0349,0.09 (inactive),0.658,-1.76,-3.32 (inactive),0.183 (inactive),-0.0923 (inactive)
COc1cc2c(cc1O)C(c1cccs1)N(Cc1cc3c(cc1Br)OCO3)CC2 (centres undefined),-0.608,-1.4 (inactive),-0.511 (inactive),-1.88 (inactive),-0.227 (inactive),0.488 (inactive),-0.284 (inactive),-1 (inactive),-1.59,0.483,-0.177 (inactive),0.867,-1.57,-1.01 (inactive),-0.117 (inactive),0.128 (inactive)
C=CCNC(=O)[C@@H]1[C@H]2C(=O)O[C@H](c3ccccc3)[C@H](c3ccccc3)N2[C@H](c2ccccc2OCCO)[C@@]12C(=O)N(C(=O)OCCOC)c1ccc(C#CC3(O)CCCCCC3)cc12,-0.405,0.605 (inactive),-2.57 (inactive),-1.91 (inactive),2.12 (inactive),0.766 (inactive),0.0265 (inactive),-0.609 (inactive),-3.27,0.133,0.99 (inactive),0.674,-2.21,-2.56 (inactive),-0.0659 (inactive),0.294 (inactive)
CCCNC(=O)[C@@]1(Sc2ccc(C)cc2)CC(=O)N(C2Cc3ccccc3C2)[C@@H]1c1ccc(CO)cc1I,-0.463,-2.31 (inactive),-1.67 (inactive),-0.141 (inactive),0.518 (inactive),-0.564 (inactive),0.599 (inactive),-0.0019 (inactive),-1.55,-0.0286,0.0241 (inactive),0.733,0.441,-2.68 (inactive),0.34 (inactive),0.78 (inactive)
CCCC1(C(=O)OC)C=C2C(=C(C)C(=O)C2C)CN1 (centres undefined),-1.11,1.99 (inactive),-1.23 (inactive),-1.8 (inactive),0.343 (inactive),0.338 (inactive),-0.715 (inactive),0.0101 (inactive),-1.88,0.258,-1.06 (inactive),-0.527,0.43,-4.88 (inactive),0.779 (inactive),0.909 (inactive)
CN(C)CCCCCCNC(=O)[C@@H]1C[C@@H]2C(=O)N3CCC[C@H]3C(=O)N2[C@@H]1c1cccc(OCCO)c1,-2.4,0.451 (inactive),-0.727 (inactive),-0.595 (inactive),-0.267 (inactive),0.363 (inactive),0.0047 (inactive),-0.391 (inactive),-0.946,-0.0062,2.52 (inactive),0.872,0.517,-2.94 (inactive),0.0537 (inactive),-0.055 (inactive)
COCCCNC(=O)[C@@]1(CCC(=O)OC(C)(C)C)N=C(c2ccc(OCCCO)cc2)O[C@H]1c1ccccc1N=[N+]=[N-],1.6,-0.497 (inactive),-0.0477 (inactive),-0.291 (inactive),-0.165 (inactive),0.252 (inactive),1.42 (inactive),0.268 (inactive),0.72,-0.0773,3.51 (inactive),0.476,-2.39,-4.09 (inactive),0.739 (inactive),1.43 (inactive)
CCOC(=O)C[C@H]1[C@H](OC(=O)c2ccc(C(=O)c3ccccc3)cc2)[C@@H](NC(=O)CC(C)C)c2cc(OCCCO)ccc2N1C(=O)c1ccccc1,-0.358,0.325 (inactive),0.0303 (inactive),-0.235 (inactive),0.714 (inactive),-0.0649 (inactive),-0.794 (inactive),-0.717 (inactive),-0.281,-0.0773,0.786 (inactive),0.671,1.38,-3.51 (inactive),0.309 (inactive),-0.0385 (inactive)
O=C1C2C=CC(C(O)c3cccc(O)c3)N(Nc3ccc([N+](=O)[O-])cc3)C2C(=O)N1c1ccccc1 (centres undefined),0.0585,0.661 (inactive),-0.337 (inactive),0.861 (inactive),-0.0601 (inactive),0.339 (inactive),-0.478 (inactive),-0.156 (inactive),-0.55,0.0927,-0.232 (inactive),0.342,1.25,-3.9 (inactive),0.181 (inactive),-0.322 (inactive)
COc1cc(OC)c(C(O)C2C=CC3C(=O)N(Cc4ccccc4)C(=O)C3N2n2cnnc2)cc1Br (centres undefined),-0.797,-8.67 (active),-0.982 (inactive),-0.552 (inactive),-0.169 (inactive),-3.92 (inactive),-0.514 (inactive),-0.905 (inactive),-1.21,0.197,0.236 (inactive),0.0481,-0.976,0.767 (inactive),0.0176 (inactive),0.301 (inactive)
CCOC(=O)C1=C[C@@H](c2ccccc2)N(S(=O)(=O)c2ccc(C)cc2)[C@H]1c1ccc(OC)cc1,-0.664,1.11 (inactive),-1.01 (inactive),-0.668 (inactive),0.0236 (inactive),0.409 (inactive),-1.06 (inactive),-0.834 (inactive),-1.24,-0.0428,0.138 (inactive),0.599,-1.84,0.842 (inactive),-0.0622 (inactive),-0.614 (inactive)
O=C1OCCC=C[C@H]2OC34C=CCN(c5ccc6ccccc6c5)C(=O)[C@H]3N(CCCO)C(=O)[C@@H]4C12 (some centres undefined),-0.0412,-0.129 (inactive),-0.284 (inactive),-0.286 (inactive),-0.385 (inactive),0.393 (inactive),-0.127 (inactive),-0.611 (inactive),-0.496,0.158,-0.725 (inactive),-0.617,-1.83,-2.31 (inactive),-0.292 (inactive),-0.64 (inactive)
Cc1ccc(NN2C(C(O)c3c(F)cccc3Cl)C=CC3C(=O)N(C4CCCCC4)C(=O)C32)cc1 (centres undefined),0.703,-0.074 (inactive),0.0812 (inactive),-1.12 (inactive),1.47 (inactive),-0.717 (inactive),-0.452 (inactive),0.432 (inactive),0.262,0.122,-0.391 (inactive),0.696,-0.216,-3.84 (inactive),-0.0771 (inactive),-0.369 (inactive)

# From PubChem BioAssay
